Among all 13,000 compounds or so, about 3,200 (25%) showed an effect of 50% or more. The list shows a part of the results.

For orientation: % Inhibition means the relative decrease from the control value, in per cent.

The test system of this assay is P. falciparum stage V gametocytes. More on the design: BacTiter-Glo ATP luminescence viability of purified stage V gametocytes in 384-well plates, per cent inhibition versus DMSO. Particulars: 48 h, 5 µM; inhibitor.
For the compound `CCOc1ccc(C(=O)N2CCOC(CCN3CCC4(CCc5ccccc54)CC3)(c3ccc(Cl)c(Cl)c3)C2)cc1` (centres unmarked) [TCMDC-135339], the “% Inhibition” value is on record as -28.45%. In the case of `CC(C)C1C(O)=C(c2ccc3ccccc3c2)C(=O)N1Cc1ccsc1` (centres unmarked) [TCMDC-141810], the “% Inhibition” value turned out to be 16.73%. The value for `Cc1cccc2nc(-c3ccc(-c4ccc(C(=O)NCCc5cn(C)cn5)cc4)s3)[nH]c12` [TCMDC-132499] was -4.132%; that for `Cc1ccnc(Nc2nc(-c3ccccn3)cs2)c1` [TCMDC-125769] was 115.7%. For `COc1ccc2nccc(NCC3(O)CCN(CCc4ccc5c(c4)OCCO5)CC3)c2n1` [TCMDC-141461], the “% Inhibition” value was determined as 34.43%. Turning to `COc1ccc(NC(=O)N2CCN(CCCCCNC(=O)/C=C/c3ccc(C(F)(F)F)cc3)CC2)cc1Cl` [TCMDC-136097], the “% Inhibition” value came to -39.25%. `Cc1cccc2[nH]c(-c3ccc(-c4ccc(CNC(C)C)cc4)cc3)nc12` [TCMDC-132744]: the “% Inhibition” value was -47.89%.

With `COc1ccc(NC(=O)Nc2cccc(-c3cccc(-c4nc5ccc(F)cc5[nH]4)c3)c2)cc1` [TCMDC-133249], the “% Inhibition” value is -8.23%.

As to `CC(C)c1cc(N)c2cc(NC(=O)COCC(=O)Nc3ccc4nc(C(C)C)cc(N)c4c3)ccc2n1` [TCMDC-140151], the “% Inhibition” value came to 20.51%. For `CCCc1c(Cl)cc(CNCCCNc2nc3ccncc3[nH]2)cc1Cl` [TCMDC-140509], the “% Inhibition” value came to 47.86%. As to `CO/N=C(\C)c1ccc2c(c1)CCN(CCC1CCC(NC(=O)c3cccc(-c4noc(C)n4)c3)CC1)CC2` (centres unmarked) [TCMDC-139923], the “% Inhibition” value is 19.53%.

With `CN(CCc1ccccc1)c1ncc(-c2cccc(CNCCC3CCCN3C)c2)cn1` (stereo not drawn) [TCMDC-133143], the “% Inhibition” value amounted to 92.22%. On to `NC(=O)c1cccc(-n2ccc3cc(CNC4Cc5ccccc5C4)ccc32)c1` [TCMDC-133416], for which the “% Inhibition” value is listed as 99.63%.

Regarding `O=c1cc(NC[C@H]2CCC[C@@H]2NC2CCCc3c2[nH]c2ccccc32)[nH]c2ccccc12` (some centres unmarked) [TCMDC-139785], the “% Inhibition” value came to 10.53%. Turning to `Oc1ccc(CC2CCCN(c3nc(NCCCOc4ccccc4-c4ccccc4)nc(N4CCNCC4)n3)C2)cc1` (centres unmarked) [TCMDC-134279], the “% Inhibition” value worked out at 106%. Consider `O=C(Nc1cc(F)cc(F)c1)NC1CCN(CCCCCNC(=O)C2CC2c2ccc(Cl)c(Cl)c2)CC1` (centres unmarked) [TCMDC-136252], for which the “% Inhibition” value was found to be 75.57%. The value for `CS(=O)(=O)Cc1ccc(Nc2ncc(Cl)c(Nc3cccnc3C(N)=O)n2)cc1` [TCMDC-134165] was -4.656%. The value for `COc1ccc2nccc([C@@H](O)CN3CCC(NC(=O)c4cc5ccccc5[nH]4)CC3)c2c1` [TCMDC-140780] was -18.21%; that for `O=C(Nc1ccc2c(c1)CCN2C1CCN(Cc2cccc(F)c2F)C1)c1ccco1` (centres unmarked) [TCMDC-135067] was 14.1%; that for `O=C(NC1CCN(Cc2ccc(F)cc2)CC1)c1ccc(-c2cccc(C(F)(F)F)c2)s1` [TCMDC-134358] was -14.39%. Consider `COc1cc(NCC(O)CNc2cc(Cl)nc3ccccc23)nc2ccccc12` (stereo not drawn) [TCMDC-139359], for which the “% Inhibition” value is given as 31.96%.

`Nc1ccc(-c2cc(Cl)cc(Cl)c2)cc1-c1cc2ccccc2[nH]1` [TCMDC-139051]: the “% Inhibition” value is given as -15.54%. With `COC(=O)C(Cc1ccccc1)C(CSCc1ccc(OC)cc1)C(=O)N[C@@H](C(=O)OC(C)(C)C)c1ccc(C(C)(C)C)cc1` (some centres unmarked) [TCMDC-131235], the “% Inhibition” value was 8.806%. Turning to `COc1ccc2[nH]cc(C3CCN(CCC4CCN(C(=O)/C=C/c5ccc(Cl)c(Cl)c5)CC4)CC3)c2c1` [TCMDC-139658], the “% Inhibition” value is recorded as -35.62%. The value for `CCOc1cc(CNCCCCCCNCc2cc(OCC)c(OCC)c3ccccc23)c2ccccc2c1OCC` [TCMDC-137939] was 106%; that for `CCN(CC)CCn1c(=N)n(CC(=O)c2ccc(-c3ccccc3)cc2)c2ccccc21` [TCMDC-124026] was 67.24%.

As to `Cc1cccc2[nH]c(-c3ccc(-c4cccc(CN5CCN(c6ccncc6)CC5)c4)cc3)nc12` [TCMDC-132913], the “% Inhibition” value is 17.14%.

`CC(C)CC(=O)Nc1cc(=O)[nH]c2nc(-c3ccccc3)nn12` [TCMDC-125475]: the “% Inhibition” value is 3.79%.

Consider `O=C(O)C(F)(F)F.OC1CCCN(Cc2cccc(-c3ccc(-c4nc5cc(F)ccc5[nH]4)cc3)c2)C1` (centres unmarked) [TCMDC-133820], for which the “% Inhibition” value is given as 3.122%. As for `CCCCOc1ccccc1C(=O)NCc1csc(-c2ccccc2)n1` [TCMDC-124914], the “% Inhibition” value is 34.72%. For `CC(C)(C)c1cc(C(=O)N2CCN(c3ncnc4ccsc34)CC2)n(Cc2ccccc2)n1` [TCMDC-133771], the “% Inhibition” value was -19.67%. As for `CN(C)CCC(O)C=C(c1ccc(Cl)cc1)c1ccc(Cl)cc1` (centres unmarked) [TCMDC-132094], the “% Inhibition” value is reported as 12.81%. For `CCOC(=O)C(NC(=O)Cc1ccccc1)C(C)C` (stereo not drawn) [TCMDC-131334] the value was -5.463%. For `O=C(Nc1ccc(F)c(F)c1)c1ccc(CN2CCCN(Cc3cccc(O)c3)CC2)cc1` [TCMDC-136390] the value was -4.727%; for `NC1CCN(c2nc(NCCCc3ccc(O)cc3)nc(NCc3ccccc3-c3ccc(C(F)(F)F)cc3)n2)CC1` [TCMDC-133395], 21.49%. In the case of `C=CCOc1ccc(C2C(C(=O)OC)=C(C)NC3=C2C(=O)c2ccccc23)cc1OC` (stereo not drawn) [TCMDC-125383], the “% Inhibition” value is given as -17.47%.

Regarding `CC(Oc1ccc(C(=O)c2ccc(F)cc2)cc1)C(=O)N1CCc2ccccc21` (centres unmarked) [TCMDC-123555], the “% Inhibition” value stood at 10.82%. Take `CN1CCCC1CCNc1ncc2c(-c3ccc(NC(=O)Nc4cc(C(F)(F)F)ccc4F)cc3)nn(C)c2n1` (stereo not drawn) [TCMDC-141584]: the “% Inhibition” value was 59.4%. For the compound `O=C(Nc1cccc(Cl)c1)N(CCCn1ccnc1)Cc1csc(-c2ccc(CNCc3ccccc3)cc2)n1` [TCMDC-141796], the “% Inhibition” value was 19.94%. For `CN1CC(c2ccccc2)c2cc(O)c(CN3CCCCC3)cc2CC1Cc1ccccc1` (centres unmarked) [TCMDC-131902] the value was -4.593%; for `Clc1ccc(OCc2ccccc2)c(-c2nc(-c3nc4ncc(Br)cc4[nH]3)cs2)c1` [TCMDC-136729], -65.34%; for `O=C(Nc1nc2ccc(Cl)cc2s1)c1csnn1` [TCMDC-125073], -15.98%.

As for `Cc1ccccc1N1CCN(c2ccc(C(=O)NC(C)C)cn2)CC1` [TCMDC-134577], the “% Inhibition” value amounted to -17.52%.

In the case of `COc1ccc2nccc([C@@H](O)CN3CCC(NCc4cc5ccccn5n4)CC3)c2c1` [TCMDC-141025], the “% Inhibition” value came to 65.1%. The value for `CCCc1ccc(S(=O)(=O)NC2CCN(C(=O)Nc3ccc(I)cc3)CC2)cc1` [TCMDC-139436] was 4.903%; that for `COc1ccc(NS(=O)(=O)c2cc(NC(=O)Cn3ccccc3=O)ccc2N2CCCCC2)cc1` [TCMDC-124874] was 16.03%; that for `Cc1cc(NN=Cc2ccccn2)c2cc(F)ccc2n1` [TCMDC-142020] was 16.37%. With `CN(C(=O)C1(c2ccc(Cl)cc2)CC1)C1CCN(CCCCCNC(=O)/C=C/c2ccc(Cl)c(Cl)c2)CC1` [TCMDC-139987], the “% Inhibition” value is on record as -12.99%. On to `O=[N+]([O-])c1ccc(NC(=NC2CCCc3ccccc32)Nc2ccccc2Br)c(O)c1` (stereo not drawn) [TCMDC-139983], for which the “% Inhibition” value came to -2.666%.

As for `c1ccc(CCNCc2ccc(-c3cccc(CNc4ccc5ncccc5c4)c3)cc2)cc1` [TCMDC-140720], the “% Inhibition” value is on record as 4.928%. For `N=C(N)c1ccc(Nc2nccc(Nc3nc(-c4ccccc4)cs3)n2)cc1` [TCMDC-136090] the value was -20.73%; for `COCCn1c(C)cc(C(=O)CN2C(=O)NC(C)(c3ccc(C(C)(C)C)cc3)C2=O)c1C` (centres unmarked) [TCMDC-125434], 51.6%; for `CN1CCC(N2CCN(Cc3cccc(-c4ccc(-c5nc6ccc(F)cc6[nH]5)cc4)c3)CC2)CC1` [TCMDC-133858], 97.12%. Turning to `CN(C)Cc1cccc(-c2ccc(Nc3nccc(NCC(O)c4ccccc4)n3)cc2)c1` (centres unmarked) [TCMDC-136470], the “% Inhibition” value came to 73.29%. As for `O=C(Nc1c(F)cccc1F)c1cccc(-c2nn3ccccc3c2-c2ccnc(Nc3cccc(-c4cnco4)c3)n2)c1` [TCMDC-135743], the “% Inhibition” value is -41.11%. The value for `FC(F)(F)c1ccc2nc(-c3ccc(-c4cccc(CNCc5ccccc5)c4)cc3)[nH]c2c1` [TCMDC-132704] was 67.94%; that for `O=C(N[C@H]1CCN(CCc2ccc(O[C@H]3CCNC3)c(Br)c2)C1)c1ccc(Cl)c(Cl)c1` [TCMDC-141069] was 53.75%. The value for `FC(F)(F)c1cccc(CNCC2CCN(CC3CCCCC3)CC2)c1` [TCMDC-141677] was -8.545%; that for `COc1ccc2nc(-c3ccccc3)cc(NN=Cc3ccncc3)c2c1` [TCMDC-142041] was -9.454%; that for `COc1c(C)cc(I)cc1CNCCCNc1cc(=O)c2ccccc2[nH]1` [TCMDC-140056] was -89.66%.

Consider `Cc1ccc(NC(=O)c2ccc(CN3CCCN(Cc4cccc(Cl)c4)CC3)cc2)cc1C` [TCMDC-136426], for which the “% Inhibition” value is reported as -8.077%. The value for `C=CC12CCN(CC1)C(C(O)c1ccnc3ccc(OC)cc13)C2` (stereo not drawn) [TCMDC-124047] was -22.19%; that for `Cn1nc(-c2ccc(NC(=O)Nc3cc(C(F)(F)F)cc(C(F)(F)F)c3)c(F)c2)c2cnc(NCCN3CCOCC3)nc21` [TCMDC-141560] was 5.577%. With `CCN(C)CCCn1c(N(C)C)nc2cc(-n3cnc4cc(-c5ccc(Cl)cc5)sc4c3=O)ccc21` [TCMDC-138926], the “% Inhibition” value is -50.75%. For `c1ccc(CN2CCc3cc4nccc(N5CCNCC5)c4cc32)cc1` [TCMDC-140118] the value was -20.01%; for `Cc1ccc2[nH]cc(/C=C/C(=O)NC3CCC(CCN4CCc5ccc(C#N)cc5CC4)CC3)c2c1` (centres unmarked) [TCMDC-139682], 84.8%. Turning to `O=C(Nc1ccc2c(c1)CCC2)c1ccc(N2CCN(c3ccncc3)CC2)cn1` [TCMDC-135155], the “% Inhibition” value worked out at 0.5792%. Take `Cc1cccc2[nH]c(-c3ccc(-c4cccc(NC(=O)C(C)CN(C)C)c4)cc3)nc12` (stereo not drawn) [TCMDC-137103]: the “% Inhibition” value is on record as -53.92%. For the compound `CC(C)N(Cc1cnc(N)c(C#N)n1)c1ccc(Cl)c(Cl)c1` [TCMDC-137676], the “% Inhibition” value was 6.722%. The value for `Cc1cc(NCCC(=O)NCc2cccc(F)c2)nc(NCCc2ccc(F)cc2)n1` [TCMDC-134781] was 71.46%; that for `CN(C)CCCn1cncc1-c1ccc2ncnc(Nc3ccc(OCc4ccccc4)cc3)c2c1` [TCMDC-138088] was 1.652%.

The values above are taken from publication PMC4552634, “A New Set of Chemical Starting Points with Plasmodium falciparum Transmission-Blocking Potential for Antimalarial Drug Discovery” (PLoS ONE, 2015).
